Reference: PubChem BioAssay (EPA / NIEHS)
Records with an inconclusive call do not appear. Active and inactive are the calls of the source. Rule for the calls, unless noted: active = hit-call score of the fitted dose curve at least 0.9, where 1 is the maximum; inactive = score below 0.9.

What was measured:
CD40, CD40 (gene 958) = assay: BSK_LPS_CD40: BioMAP Diversity Plus: LPS Assay for CD40 Biomarker Activity (AID 2283076); conditions: primary human HUVEC with PBMC; actives raise or lower the signal
Outline: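 Primary human umbilical vein endothelial cells co-cultured with peripheral blood mononuclear cells, LPS-stimulated, were dosed with chemical and read 24 h later. CD40 levels were measured by ELISA and fitted bidirectionally against DMSO as negative control and baseline.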

[1] = read-out: Interleukin-8 (IL8), CXCL8 (gene 3576); assay: BSK_LPS_IL8: BioMAP Diversity Plus: LPS Assay for Interleukin-8 (IL8) Biomarker Activity (AID 2283078); conditions: primary human HUVEC with PBMC; actives raise or lower the signal
Outline: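 Human umbilical vein endothelial cells co-cultured with PBMC were stimulated with LPS; IL-8 levels were measured by ELISA 24 h after chemical dosing. Activity was fitted bidirectionally against DMSO as negative control and baseline.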

[2] = BSK_LPS_SRB: Viability Assessment in the BioMAP Diversity Plus: LPS Assay (AID 2283079); conditions: primary human HUVEC with PBMC;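 note: total protein by sulforhodamine B absorbance as a cytotoxicity measure; measured one day after compound addition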
Outline: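 Human umbilical vein endothelial cells co-cultured with PBMC (LPS system) were dosed for 24 h. Total protein was stained with 0.1% sulforhodamine B after 10% TCA fixation, read at 560 nm, and fitted bidirectionally against DMSO baseline.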

[3] = read-out: Interleukin-1 alpha (IL1a), IL1A (gene 3552); assay: BSK_LPS_IL1a: BioMAP Diversity Plus: LPS Assay for Interleukin-1 alpha (IL1a) Biomarker Activity (AID 2283080); conditions: primary human HUVEC with PBMC; actives raise or lower the signal
Outline: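 Human umbilical vein endothelial cells co-cultured with peripheral blood mononuclear cells were LPS-stimulated and exposed to test chemicals for 24 h. IL-1 alpha was quantified by ELISA, with bidirectional curve fitting against DMSO as the negative control and baseline.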

[4] = read-out: Monocyte Chemoattractant Protein-1 (MCP1), CCL2 (gene 6347); assay: BSK_LPS_MCP1: BioMAP Diversity Plus: LPS Assay for Monocyte Chemoattractant Protein-1 (MCP1) Biomarker Activity (AID 2283081); conditions: primary human HUVEC with PBMC; actives raise or lower the signal
Outline: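 HUVEC plus PBMC co-culture (human primary cells, LPS system) exposed to test chemical for 24 h; MCP-1 measured by ELISA. Bidirectional curve fitting against DMSO baseline; parallel SRB total-protein staining flags overt cytotoxicity.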

[5] = BSK_LPS_PGE2: BioMAP Diversity Plus: LPS Assay for Prostaglandin E2 (PGE2) Biomarker Activity (AID 2283082); conditions: primary human HUVEC with PBMC; actives raise or lower the signal
Outline: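 Endpoint derived from bidirectional curve fitting versus DMSO of ELISA-measured PGE2 in LPS-stimulated human primary vascular co-culture (HUVEC with PBMC) harvested at 24 h.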

[6] = read-out: Macrophage colony-stimulating factor (MCSF), CSF1 (gene 1435); assay: BSK_LPS_MCSF: BioMAP Diversity Plus: LPS Assay for Macrophage colony-stimulating factor (MCSF) Biomarker Activity (AID 2283083); conditions: primary human HUVEC with PBMC; actives raise or lower the signal
Outline: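 Human umbilical vein endothelial cells co-cultured with peripheral blood mononuclear cells were exposed to compound for 24 h. M-CSF levels were measured by ELISA, and bidirectional curve fitting used DMSO as the negative control and baseline.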

[7] = read-out: Tissue Factor, F3 (gene 2152); assay: BSK_LPS_TissueFactor: BioMAP Diversity Plus: LPS Assay for Tissue Factor Biomarker Activity (AID 2283084); conditions: primary human HUVEC with PBMC; actives raise or lower the signal
Outline: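 Human umbilical vein endothelial cells co-cultured with peripheral blood mononuclear cells were dosed and stimulated with LPS. Cell-surface CD142 was quantified by ELISA at 24 h. Activity was fitted bidirectionally against DMSO baseline.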

[8] = read-out: Tumor necrosis factor (Homo sapiens) (UniProt P01375); assay: BSK_LPS_TNFa: BioMAP Diversity Plus: LPS Assay for Tumour Necrosis Factor alpha (TNFa) Biomarker Activity (AID 2283085); conditions: primary human HUVEC with PBMC; actives raise or lower the signal
Outline: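 Primary human vascular co-culture of HUVEC and PBMC; TNFa ELISA 24 h after treatment, analysed as increase or decrease relative to DMSO control.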

[9] = read-out: Vascular cell adhesion molecule 1 (VCAM1), VCAM1 (gene 7412); assay: BSK_LPS_VCAM1: BioMAP Diversity Plus: LPS Assay for Vascular cell adhesion molecule 1 (VCAM1) Biomarker Activity (AID 2283086); conditions: primary human HUVEC with PBMC; actives raise or lower the signal
Outline: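 Primary human vascular co-culture (umbilical vein endothelium plus PBMC) stimulated with LPS received chemical; 24 h later VCAM-1 was read by ELISA. Overt cytotoxicity was assessed by sulforhodamine B staining of parallel cultures at the same time point.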

CD38, CD38 (gene 952) = assay: BSK_SAg_CD38: BioMAP Diversity Plus: SAg Assay for CD38 Biomarker Activity (AID 2283087); conditions: primary human HUVEC with PBMC; actives raise or lower the signal
Outline: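 Fluorescence ELISA of cell-surface CD38 served as the read-out, with either increase or decrease fitted against DMSO controls. Cells were a human umbilical vein endothelium plus PBMC co-culture under SEB/TSST-1 stimulation, measured 24 h after dosing.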

CD69, CD69 (gene 969) = assay: BSK_SAg_CD69: BioMAP Diversity Plus: SAg Assay for CD69 Biomarker Activity (AID 2283089); conditions: primary human HUVEC with PBMC; actives raise or lower the signal
Outline: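 HUVEC co-cultured with PBMC were dosed with chemical, and CD69 was measured by ELISA with fluorescence read-out 24 h later. Bidirectional curve fitting used DMSO as negative control and activity baseline.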

[10] = read-out: Monocyte Chemoattractant Protein-1 (MCP1), CCL2 (gene 6347); assay: BSK_SAg_MCP1: BioMAP Diversity Plus: SAg Assay for Monocyte Chemoattractant Protein-1 (MCP1) Biomarker Activity (AID 2283090); conditions: primary human HUVEC with PBMC; actives raise or lower the signal
Outline: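 MCP-1 levels in the endothelial–PBMC SAg co-culture were quantified by ELISA at 24 h post-dosing; both increases and decreases versus DMSO scored. Cytotoxicity monitored by SRB total protein in parallel cultures.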

[11] = read-out: E-selectin (Homo sapiens) (UniProt P16581); assay: BSK_SAg_Eselectin: BioMAP Diversity Plus: SAg Assay for Eselectin Biomarker Activity (AID 2283091); conditions: primary human HUVEC with PBMC; actives raise or lower the signal
Outline: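 HUVEC co-cultured with PBMC, compound dosed then read at 24 h; E-selectin measured by ELISA. Activity fitted bidirectionally against DMSO as negative control and baseline.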

[12] = read-out: Monokine induced gamma interferon (MIG), CXCL9 (gene 4283); assay: BSK_SAg_MIG: BioMAP Diversity Plus: SAg Assay for Monokine induced gamma interferon (MIG) Biomarker Activity (AID 2283092); conditions: primary human HUVEC with PBMC; actives raise or lower the signal
Outline: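 HUVEC plus human PBMC co-culture, chemicals dosed and MIG (CXCL9) quantified by ELISA at 24 h. Bidirectional curve fitting against DMSO as negative control and baseline, so both gain and loss of signal count as activity.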

[13] = BSK_SAg_PBMCCytotoxicity: PBMC Cytotoxicity Assessment in the BioMAP Diversity Plus: SAg Assay (AID 2283093); conditions: primary human HUVEC with PBMC;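 note: PBMC viability measured as Alamar Blue reduction fluorescence at 546/580 nm; fitted both ways against DMSO so a hit may be loss or gain of signal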
Outline: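 Compound added to 75,000 PBMC/well for 1 h; SEB and TSST-1 then added at 20 ng/mL final each; 90 h incubation; Alamar Blue 6 h; read 546/580 nm ex/em. Activity fitted bidirectionally relative to DMSO baseline.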

[14] = read-out: Interleukin-8 (IL8), CXCL8 (gene 3576); assay: BSK_SAg_IL8: BioMAP Diversity Plus: SAg Assay for Interleukin-8 (IL8) Biomarker Activity (AID 2283094); conditions: primary human HUVEC with PBMC; actives raise or lower the signal
Outline: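 In this co-culture of human umbilical vein endothelium with peripheral blood mononuclear cells, IL-8 is assayed by ELISA at 24 h. DMSO serves as baseline for bidirectional curve fitting.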

[15] = BSK_SAg_Proliferation: Cell Proliferation Assessment in the BioMAP Diversity Plus: SAg Assay (AID 2283095); conditions: primary human HUVEC with PBMC;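 note: relative cell number as total protein by SRB absorbance in sub-confluent culture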
Outline: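 Readout is SRB-stained protein (560 nm) in a primary human HUVEC and PBMC co-culture; sub-confluent cultures are read at 96 h. Activity is fitted bidirectionally using DMSO as baseline.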

[16] = BSK_SAg_SRB: Viability Assessment in the BioMAP Diversity Plus: SAg Assay (AID 2283096); conditions: primary human HUVEC with PBMC;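 note: cells read one day after compound addition; hits may be either gain or loss of signal compared with DMSO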
Outline: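 Total protein by sulforhodamine B staining, 24 h after dosing, in HUVEC–PBMC co-culture; DMSO-referenced bidirectional fitting.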

[17] = TOX21_p53_BLA_p2_viability: Viability Assessment in the Tox21 HCT-116 p53 Agonism Beta-lactamase Assay, Phase 2 (AID 2283591; active = hit-call score of the fitted dose curve at least 0.9, where 1 is the maximum;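 note: compound exposure lasted 16 h at 37 °C; actives lower the ATP signal meaning cytotoxicity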)
Outline: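 Cytotoxicity readout: CellTiter-Glo ATP luminescence, 30 min at room temperature, after the beta-lactamase read. Cells were HCT116 exposed 16 h at 37C to compounds pin-transferred at 217-fold dilution from DMSO stocks.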

[18] = biological target: Cellular tumor antigen p53 (Homo sapiens) (UniProt P04637); assay: TOX21_p53_BLA_p2_ratio: Tox21 HCT-116 p53 Agonism Beta-lactamase Assay, Ratio, Phase 2 (AID 2283592; active = hit-call score of the fitted dose curve at least 0.9, where 1 is the maximum)
Outline: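 HCT116 cells carrying a p53-responsive beta-lactamase reporter were plated, incubated 5 h at 37C, then dosed with compounds in DMSO (217-fold dilution) for 16 h. CCF4-AM substrate was added for 2 h at room temperature; the 460/530 nm emission ratio gave gain-of-signal activity relative to DMSO.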

[19] = TOX21_p53_BLA_p3_viability: Viability Assessment in the Tox21 HCT-116 p53 Agonism Beta-lactamase Assay, Phase 3 (AID 2283593; active = hit-call score of the fitted dose curve at least 0.9, where 1 is the maximum;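 note: cells exposed to compound for 16 h before reading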)
Outline: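 Cellular ATP was quantified by CellTiter-Glo luminescence, read after 30 min at room temperature. Beforehand, HCT116 cells (4000/well) received compound 5 h post-seeding, 217-fold diluted from DMSO, then incubated 16 h at 37C.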

[20] = biological target: Cellular tumor antigen p53 (Homo sapiens) (UniProt P04637); assay: TOX21_p53_BLA_p3_ratio: Tox21 HCT-116 p53 Agonism Beta-lactamase Assay, Ratio, Phase 3 (AID 2283596; active = hit-call score of the fitted dose curve at least 0.9, where 1 is the maximum)
Outline: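 HCT116 p53-bla cells (4000/well) given compound in DMSO (217-fold dilution) after 5 h, incubated 16 h at 37C. CCF4-AM substrate 2 h at room temperature; 460/530 nm emission ratio, gain fitted against DMSO.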

[21] = TOX21_p53_BLA_p4_viability: Viability Assessment in the Tox21 HCT-116 p53 Agonism Beta-lactamase Assay, Phase 4 (AID 2283597; active = hit-call score of the fitted dose curve at least 0.9, where 1 is the maximum;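 note: hits lower the luminescence signal meaning cytotoxicity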)
Outline: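 HCT116 p53-bla cells (4000/well) rested 5 h at 37C, then received compounds in DMSO (217-fold dilution) for 16 h at 37C, 5% CO2. CellTiter-Glo was added after the CCF4-AM read, and luminescence was read after 30 min at room temperature.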

[22] = biological target: Cellular tumor antigen p53 (Homo sapiens) (UniProt P04637); assay: TOX21_p53_BLA_p5_ratio: Tox21 HCT-116 p53 Agonism Beta-lactamase Assay, Ratio, Phase 5 (AID 2283599; active = hit-call score of the fitted dose curve at least 0.9, where 1 is the maximum)
Outline: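 Beta-lactamase reporter ratio (blue 460 nm over green 530 nm, 405 nm excitation) after 2 h CCF4-AM loading, in HCT-116 cells exposed 16 h at 37 C to compounds pinned at 217-fold dilution. Increases relative to DMSO baseline scored.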

[23] = TOX21_p53_BLA_p5_viability: Viability Assessment in the Tox21 HCT-116 p53 Agonism Beta-lactamase Assay, Phase 5 (AID 2283600; active = hit-call score of the fitted dose curve at least 0.9, where 1 is the maximum)
Outline: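 Cells were plated at 4000/well, rested 5 h at 37C, then given compounds in DMSO (217-fold dilution) for 16 h at 37C, 5% CO2. Following the CCF4-AM beta-lactamase read, CellTiter-Glo was added and luminescence was read after 30 min at room temperature.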

[24] = biological target: Cellular tumor antigen p53 (Homo sapiens) (UniProt P04637); assay: TOX21_p53_BLA_p4_ratio: Tox21 HCT-116 p53 Agonism Beta-lactamase Assay, Ratio, Phase 4 (AID 2283601; active = hit-call score of the fitted dose curve at least 0.9, where 1 is the maximum)
Outline: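 Signal is the blue/green (460nm/530nm) ratio of cleaved versus uncleaved CCF4-AM substrate, read after 2 h substrate loading. Cells were HCT116 carrying the p53-responsive beta-lactamase reporter, dosed 16 h at 37C, 5% CO2; CellTiter-Glo measured in parallel.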

[25] = CCTE_Shafer_MEA_acute_firing_rate_mean: CCTE's Neural Acute Assay for Mean Firing Rate, Shafer Lab (AID 2284009);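 note: analyzed for loss of signal so actives lower firing rate relative to DMSO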
Outline: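 Percent change in well-mean firing rate was derived from extracellular spikes detected at 8x rms noise (300-5000 Hz band-pass) before and after a 40-min compound exposure. Cultures were primary rat cortical neurons, tested at 0.03-40 uM.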

[26] = CCTE_Shafer_MEA_acute_burst_number: CCTE's Neural Acute Assay for Single-Electrode Bursts, Shafer Lab (AID 2284013)
Outline: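 Spontaneous network activity of primary rat cortical neurons was recorded extracellularly on microelectrode arrays at 37 C, with 40-min periods before and during exposure to 0.03-40 uM compound on DIV 13 or 15.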

Measured: AC50

Cellular tumor antigen p53 (Homo sapiens), sequence (P04637 whole entry, looked up): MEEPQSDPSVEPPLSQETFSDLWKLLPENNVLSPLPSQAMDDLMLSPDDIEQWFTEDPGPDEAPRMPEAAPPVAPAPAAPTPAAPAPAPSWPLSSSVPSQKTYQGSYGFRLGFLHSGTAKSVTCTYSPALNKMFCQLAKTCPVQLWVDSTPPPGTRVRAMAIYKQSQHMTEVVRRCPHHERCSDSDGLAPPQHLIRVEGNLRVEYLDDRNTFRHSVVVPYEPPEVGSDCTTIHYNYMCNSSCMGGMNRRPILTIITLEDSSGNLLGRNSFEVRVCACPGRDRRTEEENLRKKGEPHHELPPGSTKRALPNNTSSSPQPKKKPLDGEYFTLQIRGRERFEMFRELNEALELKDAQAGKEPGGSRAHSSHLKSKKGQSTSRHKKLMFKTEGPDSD
Tumor necrosis factor (Homo sapiens), sequence (P01375 whole entry, looked up): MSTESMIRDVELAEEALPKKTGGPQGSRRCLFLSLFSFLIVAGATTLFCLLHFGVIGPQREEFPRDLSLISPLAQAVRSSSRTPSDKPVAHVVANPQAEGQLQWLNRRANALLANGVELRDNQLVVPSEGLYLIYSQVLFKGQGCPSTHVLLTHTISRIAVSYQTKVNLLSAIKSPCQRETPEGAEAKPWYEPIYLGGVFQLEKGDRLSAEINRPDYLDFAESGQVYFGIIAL
E-selectin (Homo sapiens), sequence (P16581 whole entry, looked up): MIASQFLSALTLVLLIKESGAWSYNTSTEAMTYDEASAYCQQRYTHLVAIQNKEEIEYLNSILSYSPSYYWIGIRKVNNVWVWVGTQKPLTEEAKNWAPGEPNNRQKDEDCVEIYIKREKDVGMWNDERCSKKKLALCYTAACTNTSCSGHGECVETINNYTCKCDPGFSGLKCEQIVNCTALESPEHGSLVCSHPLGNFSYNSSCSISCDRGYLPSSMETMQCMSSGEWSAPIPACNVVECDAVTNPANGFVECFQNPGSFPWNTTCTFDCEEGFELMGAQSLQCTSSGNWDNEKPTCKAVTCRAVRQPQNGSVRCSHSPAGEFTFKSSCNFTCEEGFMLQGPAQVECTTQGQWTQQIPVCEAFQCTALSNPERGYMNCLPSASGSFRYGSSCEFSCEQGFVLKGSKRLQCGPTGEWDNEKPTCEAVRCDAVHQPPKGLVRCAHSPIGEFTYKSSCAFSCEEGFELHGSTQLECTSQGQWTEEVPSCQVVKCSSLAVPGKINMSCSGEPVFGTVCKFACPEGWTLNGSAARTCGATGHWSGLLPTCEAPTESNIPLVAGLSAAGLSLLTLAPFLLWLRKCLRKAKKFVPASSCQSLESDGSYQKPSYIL

CCCC[N+](CCCC)(CCCC)CCCC
active: [25] 3.01 nM | [26] 1.52 nM
inactive: all other assays above
